Test results taken from PubChem BioAssay.
Several values for one entry are separate records, joined by “and”; a condition that tells them apart may be missing. Equal values may be shown once. Records with an inconclusive call do not appear. Activity calls are given as the source filed them.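 How the source made its calls, unless noted: active means normalized viability below 100% at a tested concentration; inactive means the rest.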

Legend:
[1] = Wnt pathway potentiators raising nuclear beta-catenin – imaging, WNT3A-conditioned medium, mouse C2C12, NPC library, primary screen (AID 1117326; in the data active means nuclear beta-catenin stimulation mostly above about 4.2%, no sharp cut-off; inactive means mostly below about 10%); conditions: stronger effect = higher value
[2] = stimulators of insulin release from INS-1E, primary screen, cell-based, 5 mM glucose, NPC library (AID 1117329;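 active means compound raises insulin release from rat beta cells at 5 mM glucose, no numeric limit stated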); conditions: rat INS-1E insulin secretion, at 10 µM, stronger effect = higher value
[3] = growth inhibition of GSK3B-pretreated HCT116 cells – cell-based, CellTiter-Glo, 0.2 to 20 µM (AID 1117336;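 active means compounds lowering colon cancer cell viability after pretreatment blocking the GSK3B kinase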); conditions: HCT116 viability after GSK3B inhibitor, at 20 µM, stronger effect = higher value
[4] = inhibition of endothelial tube formation, primary screen, imaging, VEGF stimulated, CD31 staining, tube area, NPC library (AID 1117340;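 active means compound that reduces growth-factor-driven endothelial tube area in a mixed cell culture, no cutoff stated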); conditions: VEGF-stimulated ADSC/ECFC co-culture, at 10 µM, stronger effect = higher value
[5] = GLP1 release stimulators, primary, NCI-H716, NPC library (AID 1117341;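 active means compound raises GLP1 secretion from the human gut endocrine cells, with no numeric limit stated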); conditions: NCI-H716 cells, at 10 µM, stronger effect = higher value
[6] = HCT116 colon cancer cell growth inhibition, primary screen, CellTiter-Glo luminescence, NPC library (AID 1117342;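 active means compounds that lower survival of HCT116 colon cancer cells in the luminescence readout, no numeric limit stated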); conditions: at 20 µM (top of the series)
[7] = reduced SW480 viability measured with CellTiter-Glo, NPC library, primary (AID 1117343;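 active means compounds that lower viability of the colon cancer cells in the luminescence readout, with no numeric limit stated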); conditions: CellTiter-Glo luminescence; at 20 µM (top of the series) unless noted
[8] = NPC library primary testing for decreased DLD-1 cell viability via CellTiter-Glo (AID 1117346;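 active means compounds that lower survival of DLD-1 colon cancer cells in the luminescence readout, no cutoff given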); conditions: DLD-1 viability, CellTiter-Glo luminescence; at 20 µM (top of the series)
[9] = viability loss in pontine glioma line – cell-based, SU-DIPG-XVII, MIPE5.0, CellTiter-Glo, qHTS, dose response (AID 1347060; cut-off not given, nearly all actives have AC50 up to about 26 µM;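 on AC50: cells exposed to compound for 48 hours before viability readout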); conditions: CellTiter-Glo ATP luminescence
[10] = viability loss in pontine glioma line – cell-based, SU-DIPG-XIII, MIPE4.0, CellTiter-Glo, qHTS, dose response (AID 1347061; cut-off not given, nearly all actives have AC50 up to about 37 µM;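 further: cells exposed to compound for 48 hours before readout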); conditions: CellTiter-Glo ATP luminescence
[11] = viability loss in pontine glioma line – cell-based, JHH-DIPG-1, MIPE4.0, CellTiter-Glo, qHTS, dose response (AID 1347062; cut-off not given, nearly all actives have AC50 up to about 27 µM;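 on AC50: cells exposed to compound for two days before readout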); conditions: JHH-DIPG-1 viability, CellTiter-Glo ATP luminescence
[12] = growth inhibition of DIPG cells – cell-based, MIPE5.0 library, qHTS (AID 1347068; cut-off not given, nearly all actives have IC50 up to about 30 µM;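 on IC50: cells exposed to compound for 48 hours before viability readout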); conditions: SU-DIPG-XXV viability
[13] = viability loss with induced miR-34 in A549 – imaging, A549 dox-inducible miR-34, nuclei and caspase counts, primary screen (AID 1347080;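 active means compounds whose cell count with miR-34 switched on is under 0.7 times the count with it off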); conditions: A549 miR-34 inducible, Hoechst nuclei count, 48 h
[14] = galactose survival enhancers in mitochondrial complex I cybrids – cell-based, galactose medium, ATP luminescence, primary screen (AID 1645843;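 active means z-score of at least 1.8 in each of two replicates, scored against plate mean and spread of sample wells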;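 further: positive z means more ATP and so rescue of galactose-driven cybrid death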); conditions: complex I mutant cybrid cells, 72 h, stronger effect = higher value
[15] = drug combination growth inhibition, ovarian cancer – cell-based, oncology-focused library, rucaparib conditional, profiling panel (AID 1508598); conditions: patient-derived ovarian cancer cells, CellTiter-Glo viability, 144 h, stronger effect = lower value
[16] = test system: Aerobactin synthetase IucA (Klebsiella pneumoniae); test: inhibition of K. pneumoniae IucA enzyme – biochemical, Tocris library, absorbance (AID 1345561; call rule not given here;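 further: 100% = enzyme without compound and 0% = no enzyme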); conditions: purified IucA enzyme assay, absorbance (OD) read-out; stronger effect = lower value;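 tested at 8 µM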
[17] = MELAS cybrid and Rieske KO viability enhancers – cell-based, MELAS cybrids, Rieske KO mouse fibroblasts, CellTiter-Glo, primary screen (AID 1508586;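 active means mean z-score across replicates of 1.96 or higher in either the MELAS or the Rieske mutant cell line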;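 further: z relative to plate mean and SD of compound and empty wells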); conditions: low glucose
[18] = P. berghei load reduction in hepatocytes – cell-based, HepG2, luciferase luminescence, HepG2 viability, primary screen (AID 624349; in the data active means parasite load remaining mostly below about 12%, no sharp cut-off; inactive means mostly above about 10%;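 further: 100% = mean of DMSO negative control wells on the same plate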); conditions: P. berghei liver stage in HepG2, luciferase luminescence, concentration not given here; parasite load remaining: stronger effect = lower value; viability: measured here: HepG2 viability without parasites
[19] = stronger effect = lower value, cell number ratio, induced over uninduced
[20] = measured here: relative caspase fold change +Dox/-Dox
[21] = measured here: total cells with miR-34 induction, stronger effect = lower value
[22] = measured here: total cells without miR-34 induction
[23] = MELAS cybrid survival, CellTiter-Glo 48 h, stronger effect = higher value
[24] = Rieske KO mouse fibroblast survival, CellTiter-Glo 72 h

Compound: Cc1[nH]c(=O)c(C#N)cc1-c1ccc2nccn2c1
- nuclear beta-catenin stimulation ([1]; at 10 µM): -1.8% (inactive)
- nuclear beta-catenin stimulation ([1]; stimulation, at 2 µM): -0.5%
- insulin secretion stimulation [2]: 3% (inactive)
- viability decrease [3]: -9.8% (inactive)
- tube area decrease [4]: -3.8% (inactive)
- GLP1 secretion stimulation [5]: -0.6% (inactive)
- inhibition of viability [6]: -1.6% (inactive)
- viability decrease (inhibition) [7]: 0.1% (inactive)
- viability decrease (inhibition) [8]: -7.8% (inactive)
- outcome [9]: inactive
- outcome [10]: inactive
- outcome [11]: inactive
- outcome [12]: inactive
- fold change [13, 19]: 0.996 (inactive)
- fold change [13, 20]: 0.805
- cell count [13, 21]: 9250
- cell count [13, 22]: 9290
- z-score [14]: 0.905 (inactive)

Compound: CCN(CC)CCNC(=O)c1c(C)[nH]c(/C=C2\C(=O)Nc3ccc(F)cc32)c1C
- nuclear beta-catenin stimulation ([1]; at 10 µM): 0.3% (inactive)
- nuclear beta-catenin stimulation ([1]; stimulation, at 2 µM): -2%
- insulin secretion stimulation [2]: 47.3% (active)
- viability decrease [3]: 108% (active)
- tube area decrease [4]: 103% (active)
- GLP1 secretion stimulation [5]: 18.2% (inactive)
- inhibition of viability [6]: 110% (active)
- viability decrease (inhibition) [7]: 127% (active)
- viability decrease (inhibition) [8]: 93.4% (active)
- AC50 [9]: 7.42 µM (active)
- AC50 [10]: 38.2 µM (active)
- AC50 [11]: 10.8 µM (active)
- fold change [13, 19]: 0.916 (inactive)
- fold change [13, 20]: 1.17
- cell count [13, 21]: 715
- cell count [13, 22]: 780
- viability ([15]; at 0.000305 µM, OCI-C5x cells, with rucaparib 10 µM, 100% = cells with rucaparib alone): 110% (inactive)
- viability ([15]; at 0.000305 µM, OCI-C5x cells, without rucaparib): 107% (inactive)
- viability ([15]; at 0.000305 µM, OCI-P5x cells, with rucaparib 20 µM, 100% = cells with rucaparib alone): 84% (active)
- viability ([15]; at 0.000305 µM, OCI-P5x cells, without rucaparib): 93.8% (active)
- viability ([15]; at 0.00122 µM, OCI-C5x cells, with rucaparib 10 µM, 100% = cells with rucaparib alone): 114% (inactive)
- viability ([15]; at 0.00122 µM, OCI-C5x cells, without rucaparib): 102% (inactive)
- viability ([15]; at 0.00122 µM, OCI-P5x cells, with rucaparib 20 µM, 100% = cells with rucaparib alone): 98.6% (active)
- viability ([15]; at 0.00122 µM, OCI-P5x cells, without rucaparib): 88.3% (active)
- viability ([15]; at 0.00488 µM, OCI-C5x cells, with rucaparib 10 µM, 100% = cells with rucaparib alone): 113% (inactive)
- viability ([15]; at 0.00488 µM, OCI-C5x cells, without rucaparib): 108% (inactive)
- viability ([15]; at 0.00488 µM, OCI-P5x cells, with rucaparib 20 µM, 100% = cells with rucaparib alone): 96.3% (active)
- viability ([15]; at 0.00488 µM, OCI-P5x cells, without rucaparib): 97.4% (active)
- viability ([15]; at 0.0195 µM, OCI-C5x cells, with rucaparib 10 µM, 100% = cells with rucaparib alone): 115% (inactive)
- viability ([15]; at 0.0195 µM, OCI-C5x cells, without rucaparib): 99.1% (active)
- viability ([15]; at 0.0195 µM, OCI-P5x cells, with rucaparib 20 µM, 100% = cells with rucaparib alone): 98.7% (active)
- viability ([15]; at 0.0195 µM, OCI-P5x cells, without rucaparib): 95.9% (active)
- viability ([15]; at 0.0781 µM, OCI-C5x cells, with rucaparib 10 µM, 100% = cells with rucaparib alone): 118% (inactive)
- viability ([15]; at 0.0781 µM, OCI-C5x cells, without rucaparib): 111% (inactive)
- viability ([15]; at 0.0781 µM, OCI-P5x cells, with rucaparib 20 µM, 100% = cells with rucaparib alone): 95% (active)
- viability ([15]; at 0.0781 µM, OCI-P5x cells, without rucaparib): 99.9% (active)
- viability ([15]; at 0.313 µM, OCI-C5x cells, with rucaparib 10 µM, 100% = cells with rucaparib alone): 123% (inactive)
- viability ([15]; at 0.313 µM, OCI-C5x cells, without rucaparib): 113% (inactive)
- viability ([15]; at 0.313 µM, OCI-P5x cells, with rucaparib 20 µM, 100% = cells with rucaparib alone): 93.2% (active)
- viability ([15]; at 0.313 µM, OCI-P5x cells, without rucaparib): 99.5% (active)
- viability ([15]; at 1.25 µM, OCI-C5x cells, with rucaparib 10 µM, 100% = cells with rucaparib alone): 126% (inactive)
- viability ([15]; at 1.25 µM, OCI-C5x cells, without rucaparib): 117% (inactive)
- viability ([15]; at 1.25 µM, OCI-P5x cells, with rucaparib 20 µM, 100% = cells with rucaparib alone): 89.1% (active)
- viability ([15]; at 1.25 µM, OCI-P5x cells, without rucaparib): 104% (inactive)
- viability ([15]; at 5 µM, OCI-C5x cells, with rucaparib 10 µM, 100% = cells with rucaparib alone): 60.6% (active)
- viability ([15]; at 5 µM, OCI-C5x cells, without rucaparib): 21.7% (active)
- viability ([15]; at 5 µM, OCI-P5x cells, with rucaparib 20 µM, 100% = cells with rucaparib alone): 1.9% (active)
- viability ([15]; at 5 µM, OCI-P5x cells, without rucaparib): 12.8% (active)
- z-score [14]: -1 (inactive)

Compound: C=CCn1c(=O)n([C@@H]2O[C@H](CO)[C@@H](O)[C@H]2O)c2nc(N)[nH]c(=O)c21
- nuclear beta-catenin stimulation ([1]; at 10 µM): 0.1% (inactive)
- nuclear beta-catenin stimulation ([1]; stimulation, at 2 µM): 2.4%
- insulin secretion stimulation [2]: -0.5% (inactive)
- viability decrease [3]: -3.9% (inactive)
- tube area decrease [4]: 12.2% (inactive)
- GLP1 secretion stimulation [5]: 0.6% (inactive)
- inhibition of viability [6]: 2.2% (inactive)
- viability decrease (inhibition) [7]: -8.4% (inactive)
- viability decrease (inhibition) [8]: 1% (inactive)
- remaining activity [16]: 101% (inactive)
- fold change [13, 19]: 0.961 (inactive)
- fold change [13, 20]: 1.57
- cell count [13, 21]: 9010
- cell count [13, 22]: 9380
- z-score [14]: 0.185 (inactive)

Compound: CC(C)OC(=O)C(C(=O)OC(C)C)=C1SC=CS1
- nuclear beta-catenin stimulation ([1]; at 10 µM): 1.3% (inactive)
- nuclear beta-catenin stimulation ([1]; stimulation, at 2 µM): 0.1%
- insulin secretion stimulation [2]: 0.3% (inactive)
- viability decrease [3]: 3.95% (inactive)
- tube area decrease [4]: 4.8% (inactive)
- GLP1 secretion stimulation [5]: 3.5% (inactive)
- inhibition of viability [6]: -0.1% (inactive)
- viability decrease (inhibition) [7]: 6.3% (inactive)
- viability decrease (inhibition) [8]: 8.2% (inactive)
- outcome [9]: inactive
- outcome [10]: inactive
- outcome [11]: inactive
- outcome [12]: inactive
- fold change [13, 19]: 0.9 (inactive)
- fold change [13, 20]: 0.974
- cell count [13, 21]: 7660
- cell count [13, 22]: 8520
- z-score [17, 23]: -0.382 (inactive)
- z-score [17, 24]: 0.382

Compound: CCC(CC)(CC(=O)Nc1cccc(/C=C/c2nc(C3CCC3)cs2)c1)C(=O)O
- nuclear beta-catenin stimulation ([1]; at 10 µM): 0% (inactive)
- nuclear beta-catenin stimulation ([1]; stimulation, at 2 µM): 0.1%
- insulin secretion stimulation [2]: 1% (inactive)
- viability decrease [3]: 96.6% (active)
- tube area decrease [4]: 5.4% (inactive)
- GLP1 secretion stimulation [5]: 1.7% (inactive)
- inhibition of viability [6]: 42.9% (inactive)
- viability decrease (inhibition) [7]: 41% (inactive)
- viability decrease (inhibition) [8]: 70.9% (active)
- remaining activity [16]: 89.3% (inactive)
- fold change [13, 19]: 0.829 (inactive)
- fold change [13, 20]: 1.27
- cell count [13, 21]: 7300
- cell count [13, 22]: 8810
- z-score [14]: 2.4 (active)

Compound: COC(=O)C1=C(C)NC(C)=C(C(=O)OCCCN2CCC(c3ccccc3)(c3ccccc3)CC2)C1c1cccc([N+](=O)[O-])c1 (stereo not drawn)
- parasite load remaining [18]: 29% (inactive)
- viability [18]: 90.5%
- nuclear beta-catenin stimulation ([1]; at 10 µM): -0.8% (inactive)
- nuclear beta-catenin stimulation ([1]; stimulation, at 2 µM): 9.4%
- insulin secretion stimulation [2]: -1.1% (inactive)
- viability decrease [3]: 110% (active)
- tube area decrease [4]: 109% (active)
- GLP1 secretion stimulation [5]: -3.2% (inactive)
- inhibition of viability [6]: 112% (active)
- viability decrease (inhibition) [7]: 134% (active)
- viability decrease (inhibition) [8]: 101% (active)
- AC50 [9]: 10.5 µM (active)
- outcome [10]: inactive
- outcome [11]: inactive
- IC50 [12]: 7.42 µM (active)
- fold change [13, 19]: 1.31 (inactive) and 0.96 (inactive)
- fold change [13, 20]: 0.733 and 0.821
- cell count [13, 21]: 498 and 6520
- cell count [13, 22]: 380 and 6800
- z-score [17, 23]: -1.1 (inactive)
- z-score [17, 24]: -0.158
- z-score [14]: -2.25 (inactive)
